# Assay outcomes from PubChem.
# An excerpt weighted towards active compounds, which were near 3.5% of everything screened.
# BoNT-A LC inh2 = blocks Botulinum neurotoxin A light chain protease. multiplex microsphere protease substrate cleavage, flow cytometry. inhibition, % at 10 µM. 360,000 compounds, 0.17% hits; note: plate controls were buffer without enzyme for full effect and enzyme alone for no effect
# Anthrax LF inh2 = anthrax lethal factor protease inhibition; P15917; multiplex microsphere protease cleavage assay, LF; inhibition, % at 10 µM; 360,000 compounds, 0.12% hits; note: plate controls were buffer without enzyme for full effect and enzyme alone for no effect
# Target sequence (P15917 whole entry, looked up): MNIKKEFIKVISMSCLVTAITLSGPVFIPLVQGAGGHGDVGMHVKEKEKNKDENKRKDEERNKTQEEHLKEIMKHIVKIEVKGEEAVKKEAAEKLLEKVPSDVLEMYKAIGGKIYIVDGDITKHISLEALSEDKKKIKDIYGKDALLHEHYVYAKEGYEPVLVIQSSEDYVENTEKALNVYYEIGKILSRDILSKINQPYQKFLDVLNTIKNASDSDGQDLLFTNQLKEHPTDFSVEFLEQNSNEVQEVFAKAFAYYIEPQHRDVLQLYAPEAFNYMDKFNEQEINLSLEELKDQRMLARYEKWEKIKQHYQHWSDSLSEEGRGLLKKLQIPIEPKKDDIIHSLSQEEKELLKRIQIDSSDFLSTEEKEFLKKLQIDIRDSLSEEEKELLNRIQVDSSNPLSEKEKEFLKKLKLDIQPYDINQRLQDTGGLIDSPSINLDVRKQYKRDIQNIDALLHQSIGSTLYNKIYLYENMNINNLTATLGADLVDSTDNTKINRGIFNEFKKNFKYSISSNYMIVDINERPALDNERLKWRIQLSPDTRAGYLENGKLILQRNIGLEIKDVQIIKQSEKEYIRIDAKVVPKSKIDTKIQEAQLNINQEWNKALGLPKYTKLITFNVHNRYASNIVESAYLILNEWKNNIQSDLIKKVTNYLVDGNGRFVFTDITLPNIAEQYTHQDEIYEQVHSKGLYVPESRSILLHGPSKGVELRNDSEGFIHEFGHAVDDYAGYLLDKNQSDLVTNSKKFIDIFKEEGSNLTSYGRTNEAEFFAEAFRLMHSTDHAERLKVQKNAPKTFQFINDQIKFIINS
# BoNT F protease = blocks Botulinum neurotoxin F light chain protease | Multiplex microsphere protease cleavage assay, flow cytometry | inhibition, % at 10 µM | 360,000 compounds, 0.22% hits | AID 588497; in the data active = inhibition above about 35%, passing the limit was not always enough; inconclusive = no clear call, values can overlap the other calls; note: plate controls were buffer without enzyme for full effect and enzyme alone for no effect
# Bead autofluor = compound fluorescence in toxin protease inhibitor counterscreen | compound autofluorescence counterscreen, microsphere flow cytometry; stronger effect = higher value | fluorescence intensity (no concentration beside the values) | 360,000 compounds, 3.1% hits; in the data active = fluorescence intensity above about 16000; inconclusive = no clear call, values can overlap the other calls
# An asterisk follows results filed as active; ? = inconclusive; ! = not confirmed by another sample. Cut-off read from the data, not from the text of the source, unless noted: active = inhibition above about 30%; inconclusive = no clear call, values can overlap the other calls; inactive = below that.
SMILES,BoNT-A LC inh2,Anthrax LF inh2,BoNT F protease,Bead autofluor
COc1ccc(CNC(=O)CN2C(=O)NC(C)(c3cccc(Br)c3)C2=O)cc1 (stereo not drawn),-1.0,7.7,27.9,3901
COCc1c(C(=O)OC)nnn1-c1ccccc1,?,-1.8,1.7,22960*
COc1ccc(S(=O)(=O)Nc2cc(C(=O)NCCCOC(C)C)ccc2N2CCOCC2)cc1,-0.8,-1.2,0.0,4254
CC(C)C1=C2OC(N)=C(C#N)C(C#N)=C2C(C)CC1 (stereo not drawn),-4.6,0.0,-7.2,22045*
O=S1(=O)CCOCCCN1Cc1ccccc1F,-0.9,-3.6,0.4,2885
CC(C)(C)C1(c2ccccc2)NC(=O)N(CC(=O)N2CCOCC2)C1=O (stereo not drawn),?,-2.9,2.3,19617*
O=C(CCSCCC(=O)Nc1c(F)c(F)c(F)c(F)c1F)Nc1c(F)c(F)c(F)c(F)c1F,-0.1,0.0,-1.2,3187
O=C(O)c1cc(NN=C2CCN(Cc3ccccc3)CC2)ccc1Cl,6.6,-5.3,41.8*,6123
Cc1cccc(-n2nnnc2SCC(=O)c2cc(C)n(CC3CCCO3)c2C)c1 (stereo not drawn),-0.2,-7.3,-34.9,4434
Cc1ccc(N(CC(=O)NC(C)(C)C)C(=O)CS(=O)CC(=O)Nc2ccc3c(c2)OCO3)cc1 (stereo not drawn),-0.1,5.1,-2.4,4068
CCOC(=O)c1cc2sccc2n1CC(=O)C(C)(C)C,-0.1,-2.3,-1.3,4319
Cc1ccc(OCc2ccc(C(=O)Nc3cc(C)on3)o2)c([N+](=O)[O-])c1,7.3,-0.3,1.8,?
Cc1ccc(S(=O)(=O)Cc2ccc(C(=O)N3CCCC3)o2)cc1,-0.6,-5.8,-10.0,6159
Cc1ccc(Cl)c(NC(=O)COC(=O)c2cc[n+]([O-])cc2)c1Cl,0.7,-5.3,1.3,2815
CCc1c(C)c2c(C)nn(-c3ccccc3)c2[nH]c1=O,0.5,-0.8,17.1,3325
CCc1ccc(C(C)NC(=O)/C=C/c2ccc(Br)cc2)cc1 (stereo not drawn),-0.8,-1.1,1.7,22674*
CCCCSc1cc(=O)n(-c2ccccc2)nc1C(=O)OCC,-1.6,0.2,-3.6,23302*
COc1ccc(C)cc1N(CC(=O)N1CCCC1)S(C)(=O)=O,-1.2,-9.5,4.6,3853
CN(CC(=O)Nc1ccccc1C(=O)N1CCCC1)S(=O)(=O)c1ccc(Cl)cc1,-0.7,1.2,-0.7,24313*
CC(=O)c1ccc(Sc2ccccc2)cc1,2.3,0.2,3.6,22491*
CC(=O)Nc1ccc(S(=O)(=O)Nc2nc3ccccc3nc2N2CCCCCC2)cc1,?,-1.6,0.6,23055*
Cc1ccc(S(=O)(=O)c2c(C)cc(C)nc2Cl)c(C)c1,?,-0.2,-2.5,22797*
COc1ccccc1N1CCN(C(=O)c2ccc(COc3cccc4c3OC(C)(C)C4)cc2)CC1,-2.0,3.1,-12.3,5704
O=C(COC(=O)c1cnccn1)Nc1ncc(C(F)(F)F)cc1Cl,-0.1,-1.3,-1.8,3866
CC(=O)c1ccc(NC(=O)CSCCO)cc1,0.0,-5.2,-1.0,19947*
SMILES,BoNT-A LC inh2,Anthrax LF inh2,BoNT F protease,Bead autofluor
CCCNC(=O)N(C)C[C@H]1Oc2ncc(Br)cc2C(=O)N([C@H](C)CO)C[C@H]1C,-0.3,1.0,-5.5,3605
COc1cccc(-c2cnc3c(NC(C)=O)cc(-c4ccccc4OC)cn23)c1,-0.3,-7.5,2.0,3668
COc1ccc(C(CNC(=O)c2cccc(Br)c2)N2CCCC2)cc1 (stereo not drawn),-1.6,-4.4,-1.8,28340*
CCOc1ccc2nc(SCC(=O)NCc3ccco3)sc2c1,2.8,0.3,3.5,21294*
CCCc1cc(C(=O)N2CCN(C(c3ccccc3)c3ccccc3)CC2)no1,-0.2,-4.3,1.4,5879
COc1ccc(OCC(=O)N2CCN(c3nnc(-c4ccc(C)cc4)c4ccccc34)CC2)cc1,-4.8,-6.2,?,5053
O=C(NC1CCCCC1)c1cc([N+](=O)[O-])ccc1N1CCCCC1,-1.4,-5.2,-2.4,23223*
O=C1c2ccccc2C(=O)N1Cc1nc(-c2ccccc2)no1,-3.5,-1.1,-5.3,21600*
O=C1CC(N2CCN(c3cccc(C(F)(F)F)c3)CC2)C(=O)N1c1ccccc1 (stereo not drawn),?,-1.5,4.0,20561*
Cc1c(C(=O)NC(C)c2ccncc2)oc2ccccc12 (stereo not drawn),?,-3.0,-1.4,21661*
CSc1ccccc1C(=O)NC1CCCCCC1,1.3,0.7,1.1,20204*
Cc1ccc(S(=O)(=O)CCSc2ccc(C(F)(F)F)cn2)cc1,-1.7,?,35.6*,4179
CSc1ccccc1NC(=O)c1cnccn1,?,-2.3,-5.5,16758*
O=C(c1ccc2c(=O)n3c(nc2c1)CCCCC3)N1CCN(c2ccccc2)CC1,3.2,-7.5,8.2,1683
O=C(/C=C/c1ccccc1)N1CCCN(C(=O)/C=C/c2ccccc2)CC1,0.2,-4.3,-1.7,20323*
CC(C)(C(=O)c1ccccc1)/[N+]([O-])=C/c1ccccc1,-1.2,-1.2,0.0,23931*
N#C/C(=C/c1ccc(N2CCOCC2)o1)c1nc2ccccc2[nH]1,-4.6,-1.4,125.5*,11009
CS(=O)(=O)Nc1ccc(C(=O)N2CCN(c3ccccc3)CC2)cc1,1.8,-5.5,4.7,22316*
Cc1ccc(S(=O)(=O)NCC(=O)N(CC(=O)NCc2ccco2)Cc2cccs2)cc1,-1.1,-1.8,-2.6,20378*
COc1ccccc1C/C(N)=N/OC(=O)COc1ccccc1C,-1.5,-1.2,-22.6,6902
CCCCS(=O)(=O)N1CCN(S(=O)(=O)c2ccc(Cl)s2)CC1,-3.1,-0.4,3.2,6342
Cc1ccc(C(=O)Nc2ccccc2C(=O)O)cc1S(=O)(=O)NC1CCCCC1,4.3,-2.8,0.9,4898
CCN(Cc1ccccc1)S(=O)(=O)c1csc(C(N)=O)c1,-0.3,2.0,-7.4,4105
Cc1ccnc(NC(=O)Cn2cc([N+](=O)[O-])cn2)c1,-0.1,-1.7,-2.9,3929
O=C(O)c1oc2ccccc2c1-n1cccc1,-1.7,-3.6,-1.7,16703*
SMILES,BoNT-A LC inh2,Anthrax LF inh2,BoNT F protease,Bead autofluor
CCC1CCc2c(sc(NC(=O)C3c4ccccc4Oc4ccccc43)c2C(N)=O)C1 (stereo not drawn),0.1,-0.6,2.7,2085
O=C(CSc1nc(C2CC2)nc2ccccc12)N1CCCCC1,-0.5,-0.2,2.1,5466
OC(Cn1c2ccccc2c2ccccc21)C[n+]1cccc2ccccc21 (stereo not drawn),?,-2.9,-19.4,20032*
CC(=O)Nc1ccc(S(=O)(=O)N2CCN(C)CC2)cc1,-1.7,0.1,-4.0,23174*
O=C(CNCC1CCCO1)Nc1ccccc1-n1cccc1 (stereo not drawn),1.4,0.8,2.7,6696
Cc1nc(SCc2c(F)cccc2Cl)n[nH]1,5.8,-3.1,8.1,19718*
C=CCNCCOCCOc1ccc(C)cc1[N+](=O)[O-],1.3,-2.7,1.5,21806*
COC(=O)c1ccc2c(c1)NC(=O)C(N(CC(C)C)CC(C)C)S2 (stereo not drawn),0.1,-10.9,4.5,4793
O=P(Nc1c(Cl)cccc1Cl)(c1ccccc1)c1nc2c(s1)CCCC2 (stereo not drawn),-3.1,-9.0,-2.8,23723*
CCCc1nnc(NC(=O)CCCN2C(=O)c3ccccc3C2=O)s1,-0.4,-2.4,-5.9,2716
